Screening results as filed in PubChem BioAssay.
Most compounds without a hit are left out; they make up all but 7.7% or so of the library.
FMDV antiviral = foot and mouth disease virus antiviral activity | FMDV antiviral cell-based qHTS | Potency, µM (doses to about 57.9 µM), inactives show at the top dose activity change, negative = inhibition, usual class: inhibitors | AID 1159524 | 410,000 compounds, 1.2% hits; calls by dose curve; tested in HEK293T cells; note: read-out not given here; potency is the fitted concentration of half-maximal effect; nearly all actives have a fitted effect of over 45% in size
Giardia FBPA inh = blocks Giardia fructose-bisphosphate aldolase activity | Potency, µM (titrated, usually from 59.6 µM), without a hit: at the highest dose activity, negative = inhibition, most hits filed as inhibitors | A8B2U2 | 290,000 compounds, 0.71% hits | AID 2451 | purified Giardia FBPA; note: potency is the fitted concentration of half-maximal effect; nearly all actives have a fitted effect of over 55% in size
Target sequence (A8B2U2 whole entry, looked up): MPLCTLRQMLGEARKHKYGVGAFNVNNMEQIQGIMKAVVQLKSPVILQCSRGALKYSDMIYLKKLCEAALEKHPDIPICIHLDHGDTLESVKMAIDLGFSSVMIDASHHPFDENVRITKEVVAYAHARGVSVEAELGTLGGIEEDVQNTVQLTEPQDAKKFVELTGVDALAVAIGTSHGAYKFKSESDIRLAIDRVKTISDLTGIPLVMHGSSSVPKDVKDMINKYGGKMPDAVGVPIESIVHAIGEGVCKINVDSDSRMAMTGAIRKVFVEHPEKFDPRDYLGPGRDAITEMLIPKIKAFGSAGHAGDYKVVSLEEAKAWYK
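Giardia FBPA (40 nM reagent) was preincubated 10 min at RT with compound (up to 57.5 uM final), then substrate plus GAPDH/TPI/NAD/arsenate coupling system with diaphorase/resazurin was added; resorufin fluorescence (525/598 nm) was read after 20 min.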
Tb PYK inh = inhibitors of Trypanosoma brucei pyruvate kinase; Q57TT1; TbPYK enzyme, Kinase-Glo Plus ATP luminescence, 45 min; Potency, µM (series often up to 76.8 µM), without a hit: at the top dose activity, negative = inhibition, hits mostly inhibitors; 410,000 compounds, 0.12% hits; AID 624173; note: potency is the fitted concentration of half-maximal effect; nearly all actives have a fitted effect of over 50% in size
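Quantitative HTS: titrated library compounds versus trypanosomal pyruvate kinase in TEA buffer (pH 7.2) containing KCl, MgCl2, BSA and Tween-20. Reactions were initiated with ADP, 130 uM final. Kinase-Glo Plus luminescence was read after 45 min at RT.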
HCMV antiviral = blocks human cytomegalovirus replication. HFF cells, HCMV-luciferase reporter, 72 h; stronger effect = lower value. activity change, negative = inhibition, % at 57.5 µM. 410,000 compounds, 4.5% hits. AID 1259415; in the data active = activity change below about -60%; inconclusive = no clear call, values can overlap the other calls; inactive = above about -39%
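HFF cells seeded 16 h at 37C, treated with compounds, infected with luciferase-reporter HCMV at MOI 1 PFU/cell; luciferase read at 72 h post infection, normalized to buffer-only and Salinomycin controls.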
RE007 growth inh = less growth of the S. pombe RE007 Vpr strain | 360,000 compounds, 0.21% hits | Potency, µM (highest dose often 92.2 µM), for the others: at the highest dose activity change, negative = less growth, most hits filed as inhibitors | S. pombe RE007 Vpr strain, BacTiter-Glo ATP luminescence, 24 h | AID 651644; active = well fitted falling curve with a large enough effect; inconclusive = small, poorly fitted or top-dose-only effect; inactive = no such curve, though single readings can be large or run the other way; note: potency is the fitted concentration of half-maximal effect; nearly all actives have a fitted effect of over 50% in size
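Fission yeast strain RE007, carrying one chromosomally integrated HIV-1 vpr copy, was seeded at OD 0.01 in PMG+AL medium with 23 nL pinned compound. After 24 h at 30 °C and 99% humidity, viability was read by BacTiter-Glo luminescence.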
Sm TGR block = S. mansoni TGR enzyme inhibition; purified TGR, DTNB reduction, TNB absorbance 405 nm; Potency, µM (series often up to 114 µM), without a hit: at the top dose activity change, negative = inhibition, usual class: inhibitors; 360,000 compounds, 3% hits; note: potency is the fitted concentration of half-maximal effect; nearly all actives have a fitted effect of over 60% in size
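First, TGR (20 nM dispensed) and NADPH were mixed with compound. Second, a 15 min room-temperature incubation followed. Third, further NADPH and then DTNB were added to start the reaction. Finally, TNB absorbance was monitored kinetically.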
* hit, by the source's call; ? = inconclusive; . = not tested or not shown; [ ] = remark or other dose. Unless noted, calls come from the whole dose curve; as a rule, active = well fitted curve in the direction sought with a large enough effect; inconclusive = small, poorly fitted or top-dose-only effect, or another doubt; inactive = no such curve, though single readings can be large; an effect the other way counts as inactive or inconclusive. % is set by controls: 0 for no effect and ±100 for the full control effect.

SMILES	FMDV antiviral	Giardia FBPA inh	Tb PYK inh	HCMV antiviral	RE007 growth inh	Sm TGR block
Cc1cccc(NC(=O)c2cc(S(=O)(=O)N3CCc4ccccc43)cn2C)c1C	-20%	-14%	2%	-5	6%	-16%
CCc1ccccc1NC(=O)Cn1nc(N2CCN(c3ccccc3OC)CC2)ccc1=O	?	.	-6%	-1	.	7%
CC(=O)Nc1ccc(/C(C)=N/NC(=O)c2ccccc2Cl)cc1	28%	0%	8%	30	-18%	3%
COc1cc2c(cc1OC)C(c1ccccc1)N(C(=O)c1ccccc1)CC2 (stereo unspecified)	-15%	5%	1%	-60*	12%	6%
CC(C)(C)c1nn(-c2ccccc2)c2[nH]c(=O)c(CNc3ccc4c(c3)OCCO4)cc12	.	-29%	7%	-62*	5%	-25%
CCCCOc1ccc(C(O)(CC)CCN2CCOCC2)cc1 (stereo unspecified)	.	-4%	0%	-9	10%	20µM*
CCN(CC)c1ccc(/C=N/Nc2ccc(C)cc2)c(O)c1	7%	?	-6%	-20	-21%	4µM*
COc1ccc2nc(NC(=O)c3ccc(S(=O)(=O)N4CCCC(C)C4)cc3)sc2c1 (stereo unspecified)	-1%	.	-3%	10	.	8%
O=C1/C(=C/Nc2ccc3c(c2)OCO3)CCc2ccccc21	?	14µM*	?	-62*	?	?
CC(=O)Nc1ccc(-n2c(=O)c3ccccc3c3ccccc3c2=O)cc1	28µM*	1%	-5%	95	-7%	6%
O=C1c2ccccc2C(=O)N1N(c1ccccc1)c1ccccc1	-27%	.	-4%	-26	55%	.
Cc1ccc(-c2c(C(=O)N3CCN(c4cc(Cl)ccc4C)CC3)oc(=O)c3ccccc23)cc1	?	.	0%	12	.	-2%
CCN(CC)S(=O)(=O)c1ccc2c(c1)N(CC(=O)NCCCN1CCN(c3cc(C)ccc3C)CC1)C(=O)CO2	0%	.	0%	-99*	.	6%
Cc1ccc(CC(=O)Nc2nc3c(s2)CCCC3)cc1	25%	-1%	1%	-73*	-29%	-16%
COc1ccccc1C(=O)Nc1ccc2c(c1)CCCN2C(=O)c1cccs1	0%	-4%	-6%	-60*	-14%	-5%
[Cl][In]([Cl])[Cl]	.	.	-6%	.	.	.
Cc1cccc(C)c1-n1ncc(C(=O)N2CCN(c3ccccc3)CC2)c1C1CCN(C(=O)OC(C)(C)C)CC1	?	.	0%	15	.	3%
O=C(COc1ccc(Cl)cc1)NNC(=O)c1ccccn1	-6%	?	-4%	16	-22%	4%
O=C(Nc1cccc(F)c1)C1CCN(S(=O)(=O)c2cccc3nonc23)CC1	?	4%	-4%	-7	4%	-7%
COc1ccc(/C=C\C(=O)c2c(O)ccc3c(C)cc(=O)oc23)cc1OC	35µM*	-1%	1%	-94*	-9%	-3%
O=C(CSCc1ccccc1)N/N=C/c1ccc(OCC(=O)N2CCCCC2)cc1	?	3%	-28%	-68*	.	-1%
COc1cc2oc(-c3ccc(O)cc3)cc(=O)c2c(OC)c1O	19%	1%	-25%	28	.	4%
Cc1ccc(-c2nc(S(=O)(=O)c3ccc(C)cc3)c(N(C)C)o2)cc1	30%	?	42%	1	11%	2.5µM*
COC/C=C/C1=CC2=CC(=O)C(C)(OC(=O)c3cnc4ccccc4n3)C(=O)C2=CN1CCOC (stereo unspecified)	-15%	?	-4%	-3	-13%	.
NC(=O)COC(=O)c1ccccc1Nc1ccc(SC(F)F)cc1	11%	3%	10%	-19	39%	-4%
SMILES	FMDV antiviral	Giardia FBPA inh	Tb PYK inh	HCMV antiviral	RE007 growth inh	Sm TGR block
CCOc1ccc(C(CC(=O)O)NC(=O)C2c3ccccc3Oc3ccccc32)cc1 (stereo unspecified)	18%	19%	1%	4	-11%	6%
COc1ccc(CC(N)c2csc(NC(=O)Nc3cccc(C(F)(F)F)c3)n2)cc1 (stereo unspecified)	-15%	.	0%	-39	-2%	.
COC(=O)N/N=C/c1cc(N=Nc2ccccc2Cl)ccc1O	-8%	3%	-3%	29	-1%	-1%
COc1ccc(-c2nc(NC(=O)C3CC(=O)N(Cc4ccco4)C3)sc2C)cc1 (stereo unspecified)	?	.	2%	-16	16%	-5%
CO[C@@H]1COC(=O)CC=C[C@@H](C)[C@@H]2C=C[C@H](O)[C@@H](COC(=O)[C@H](C)NC(=O)CC=C[C@H]1C)O2	.	0%[12.9 µM]	.	.	.	.
Cc1ccc(NC(=O)CSc2nc3n[nH]c(C)c3c(=N)n2-c2ccccc2C)cc1C	?	.	-5%	-27	.	13%
C#Cc1ccc(NC(=O)C2(C)CCN2C(=O)Cc2ccc(C(C)C)cc2)cc1 (stereo unspecified)	?	.	-1%	-82*	10%	.
Cn1cnnc1SCC(=O)c1ccc(OC(F)F)cc1	4%	-2%	-13%	-78*	5%	-14%
C=C1C(=O)OC2CC1C(OC(C)=O)CC(C)=CCCC(C)=CCC[C@@]2(C)O (stereo partly specified)	?	-1%	.	.	.	.
COc1c(O[C@@H]2O[C@H](CO)[C@@H](O)[C@H](O)[C@H]2O)cc2c(c1OC)-c1ccc(SC)c(=O)cc1C(NC(C)=O)CC2 (stereo partly specified)	-24%	.	1%	-23	12%[18.4 µM]	-29%
O=C(O)/C=C/C(=O)NCc1ccccc1	-15%	6%	-6%	12	-13%	50µM*
COc1ccc(/C=C/c2nc3ccccc3n2C)cc1	1.8µM*	?	?	-85*	32µM*	?
O=C(NCc1ccncc1)c1cnn(-c2ncc3c(n2)-c2ccccc2CC3)c1C1CC1	-11%	.	.	.	.	.
Cc1sc2ncnc(N3CCN(S(=O)(=O)c4ccc(C(C)(C)C)cc4)CC3)c2c1C	?	.	7%	-82*	5%	.
CC1CCCC(NCC(O)COC(c2ccc(F)cc2)c2ccc(F)cc2)C1C (stereo unspecified)	?	?	2%	-97*	2%	21%
O=C1C2ON(c3ccccc3)C(c3ccncc3)C2C(=O)N1c1ccc(Br)cc1 (stereo unspecified)	23%	0%	11%	-7	-3%	45µM*
O=Nc1c(O)n(Cc2c(Cl)cccc2Cl)c2ccccc12	?	-1%	-14%	-79*	18%	8%
Cc1ccc(/C=C2\SC(=S)N(CCCC(=O)NNC(=O)c3ccccc3O)C2=O)cc1	8.9µM*	11%	-2%	-93*	5%	12%
O=c1[nH][nH]c(C(F)(F)F)c1C=Nc1ccccc1	0%	-2%	0%	-7	22%	-19%
CSc1ccccc1C(=O)Nc1ccc(S(=O)(=O)NC2=NCCCCC2)cc1	11%	.	0%	0	17%	-3%
